{"source": "the supplement of paper PMC10723795", "note": "± gives the standard deviation of the averaged measurements.", "data": [{"test_system": "BJ5TA", "assay": "nucleolar normality score relative to DMSO (fraction of DMSO control); RPE1 is a non-cancer human cell line; higher = more normal nucleoli (less nucleolar stress)", "experimental": "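Selected screen hits were validated in hTERT lines (BJ5TA, CHON-002, RPE1) and cancer lines (DLD1, HCT116). Cells were immunostained for nucleolin and UBF and the nucleolar normality score was measured per field of view, with 4 fields per drug. Scores are normalized to each cell line's own DMSO control. Dose and time are not stated for this panel.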", "values": [{"smiles": "CC(C)c1cc(C(=O)N2Cc3ccc(CN4CCN(C)CC4)cc3C2)c(O)cc1O", "note": "[Onalespib]", "nucleolar normality score": "0.294 ± 0.019"}, {"smiles": "CN(C)CCNC(=O)c1cccn2c(=O)c3cc4ccccc4cc3nc12", "nucleolar normality score": "0.0738 ± 0.013"}, {"smiles": "CC(C)c1c2cc(-c3ccnc(NC4CCC(NC5CCOCC5)CC4)n3)ccc2nn1C", "note": "(configuration not stated)", "nucleolar normality score": "0.317 ± 0.025"}, {"smiles": "CN1CC[C@H](c2c(O)cc(O)c3c(=O)cc(-c4ccccc4Cl)oc23)[C@H](O)C1", "note": "[Flavopiridol]", "nucleolar normality score": "0.202 ± 0.03"}, {"smiles": "COc1cccc2c1C(=O)c1c(O)c3c(c(O)c1C2=O)C[C@@](O)(C(=O)CO)C[C@@H]3O[C@H]1C[C@H](N)[C@H](O)[C@H](C)O1", "note": "[Doxorubicin]", "nucleolar normality score": "0.129 ± 0.025"}, {"smiles": "COC[C@H](NC(=O)c1cnc(C)s1)C(=O)N[C@@H](COC)C(=O)N[C@@H](Cc1ccccc1)C(=O)[C@@]1(C)CO1", "note": "[Oprozomib]", "nucleolar normality score": "0.449 ± 0.043"}, {"smiles": "C=CCNC1=C2C[C@@H](C)C[C@H](OC)[C@H](O)[C@@H](C)/C=C(\\C)[C@H](OC(N)=O)[C@@H](OC)/C=C\\C=C(/C)C(=O)NC(=CC1=O)C2=O", "nucleolar normality score": "0.306 ± 0.0062"}, {"smiles": "Cc1cnc(CNC(=O)c2c(=O)c3ccc(N4CCCN(C)CC4)nc3n3c2sc2ccccc23)cn1", "nucleolar normality score": "0.107 ± 0.0069"}, {"smiles": "Cc1nc(-c2cn3c(n2)-c2ccc(-c4cnn(C(C)(C)C(N)=O)c4)cc2OCC3)n(C(C)C)n1", "note": "[Taselisib]", "nucleolar normality score": "0.347 ± 0.013"}, {"smiles": "CCc1cnn2c(NCc3ccc[n+]([O-])c3)cc(N3CCCC[C@H]3CCO)nc12", "note": "[Dinaciclib]", "nucleolar normality score": "0.242 ± 0.0091"}, {"smiles": "CC(C)C[C@H](NC(=O)[C@H](CCc1ccccc1)NC(=O)CN1CCOCC1)C(=O)N[C@@H](Cc1ccccc1)C(=O)N[C@@H](CC(C)C)C(=O)[C@@]1(C)CO1", "note": "[Carfilzomib]", "nucleolar normality score": "0.328 ± 0.027"}, {"smiles": "CC(C)n1nc(-c2ccc3oc(N)nc3c2)c2c(N)ncnc21", "note": "[Sapanisertib]", "nucleolar normality score": "0.418 ± 0.049"}]}]}
